Percent Effect data for eleven molecules are collected here from ChEMBL document CHEMBL3988442, “University of Dundee, Small-Polar-MMV Screening Library” (2021).

Design in all cases: scale not given: direction of the effect not stated beside the values
In assay [1] the target is Protein translocase subunit SecA (Escherichia coli (strain K12)) (UniProt P10408). In words: Assay to Identify E. coli SecA ATPase Inhibitors. It counts as functional. The following applies: 30 µM.
Assay [2] deals with T1, Ubiquitin-activating enzyme e1, putative (Leishmania donovani (strain BPK282A1)) (UniProt E9BSI1).
T1 sequence (whole entry): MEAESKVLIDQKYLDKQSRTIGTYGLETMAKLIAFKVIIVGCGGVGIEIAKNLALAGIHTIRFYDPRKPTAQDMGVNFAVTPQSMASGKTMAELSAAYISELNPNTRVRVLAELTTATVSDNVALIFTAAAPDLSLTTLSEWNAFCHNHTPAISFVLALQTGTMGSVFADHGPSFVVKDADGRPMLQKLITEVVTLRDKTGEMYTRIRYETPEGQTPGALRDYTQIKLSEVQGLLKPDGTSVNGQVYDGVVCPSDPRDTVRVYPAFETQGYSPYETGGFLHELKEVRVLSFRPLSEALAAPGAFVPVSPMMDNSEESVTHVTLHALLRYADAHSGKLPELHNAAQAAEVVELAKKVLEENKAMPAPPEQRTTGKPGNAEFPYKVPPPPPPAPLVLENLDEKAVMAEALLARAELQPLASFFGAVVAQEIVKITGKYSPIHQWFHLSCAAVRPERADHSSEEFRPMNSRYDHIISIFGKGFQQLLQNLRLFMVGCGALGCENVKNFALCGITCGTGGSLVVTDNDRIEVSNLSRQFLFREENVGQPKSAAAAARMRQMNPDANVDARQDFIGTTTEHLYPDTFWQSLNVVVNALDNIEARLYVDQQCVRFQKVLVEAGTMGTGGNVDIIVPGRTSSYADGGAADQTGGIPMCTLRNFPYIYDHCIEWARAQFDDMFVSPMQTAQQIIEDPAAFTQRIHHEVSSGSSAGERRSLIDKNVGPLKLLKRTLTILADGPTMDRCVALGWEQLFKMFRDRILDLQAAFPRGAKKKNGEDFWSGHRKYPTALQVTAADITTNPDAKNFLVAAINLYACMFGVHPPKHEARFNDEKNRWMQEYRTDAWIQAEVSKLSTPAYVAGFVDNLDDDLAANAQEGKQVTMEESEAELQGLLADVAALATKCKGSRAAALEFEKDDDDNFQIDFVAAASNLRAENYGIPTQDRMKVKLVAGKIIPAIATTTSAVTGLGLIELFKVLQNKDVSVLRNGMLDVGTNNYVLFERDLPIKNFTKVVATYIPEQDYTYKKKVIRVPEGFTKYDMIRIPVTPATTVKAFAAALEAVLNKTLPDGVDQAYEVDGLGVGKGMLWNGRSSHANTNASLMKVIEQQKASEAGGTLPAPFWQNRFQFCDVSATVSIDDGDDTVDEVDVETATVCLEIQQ
Briefly: Leishmania donovani Ubiquitin Activating Enzyme (LdE1). It is filed as functional. Particulars: 30 µM.

The target in assay [3] is AMP-activated protein kinase, AMPK (Homo sapiens) (UniProt P54646+O43741+P54619+Q9UGJ0+Q9Y478+Q13131+Q9UGI9). In words: AMP-dependent Kinase enzyme assay. An in vitro enzyme assay that detects ADP turnover that is directly proportional to AMPK activity. This uses naive AMPK that is activated during the assay with MK-8722. It counts as functional. The following applies: 30 µM.

Assay [4] has as its target Sialic acid-binding Ig-like lectin 9 (Homo sapiens) (UniProt Q9Y336). In words: Hs-Siglec9 ALPHAscreen SOP 20170721. Particulars: 10 µM. A general note: Alpha assays give light when donor and acceptor beads are brought close together.
The next assay relates to Trypanosoma cruzi. In words: Trypanosoma cruzi phosphomannomutase and mannose-1-phosphate guanylyltransferase assay. It is filed as functional. Particulars: 10 µM.
Assay [5] has as its target T2, Arginase-2, mitochondrial (Homo sapiens) (UniProt P78540).
T2 sequence (whole entry): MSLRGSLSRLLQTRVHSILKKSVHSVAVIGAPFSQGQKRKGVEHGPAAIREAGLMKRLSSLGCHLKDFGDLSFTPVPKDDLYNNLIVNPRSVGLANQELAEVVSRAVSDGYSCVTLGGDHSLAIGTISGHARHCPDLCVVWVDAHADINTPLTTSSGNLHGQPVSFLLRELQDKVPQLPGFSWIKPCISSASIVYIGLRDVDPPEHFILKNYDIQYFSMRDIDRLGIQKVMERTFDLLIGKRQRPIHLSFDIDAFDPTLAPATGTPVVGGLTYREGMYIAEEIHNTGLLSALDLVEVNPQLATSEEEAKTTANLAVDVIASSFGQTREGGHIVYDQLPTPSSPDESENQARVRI
Briefly: in vitro enzyme assay to detect the production of urea directly proportional to the activity of Arginase II. Further: in the data most compounds retested in dose-response had high values. It counts as functional. The following applies: 33.3 µM.

In assay [6] the target is T3, Proteasome subunit beta (Trypanosoma cruzi) (UniProt O96673).
T3 sequence (whole entry): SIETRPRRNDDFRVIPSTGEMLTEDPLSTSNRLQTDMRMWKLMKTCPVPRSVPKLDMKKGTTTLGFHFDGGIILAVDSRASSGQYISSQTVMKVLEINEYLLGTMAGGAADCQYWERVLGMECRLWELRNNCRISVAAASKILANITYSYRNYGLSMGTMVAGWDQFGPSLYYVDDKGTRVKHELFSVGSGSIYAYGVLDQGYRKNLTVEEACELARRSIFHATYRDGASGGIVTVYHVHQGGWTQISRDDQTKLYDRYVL
Briefly: Trypanosoma cruzi proteasome chymotrypsin-like activity (TcProtChymo) assay. Further: in the data most compounds retested in dose-response had high values. It counts as functional. Particulars: 9.37 µM.

The species named for another assay is Homo sapiens. In words: To identify inhibition of the IFN signalling (Jak-Stat) pathway via expression of an eGFP reporter gene under the control of an IFN-stimulated response element (ISRE) containing MxA promoter. It counts as functional. The following applies: 30 µM.
In assay [7] the target is T4, Tyrosyl-tRNA synthetase, putative (Trypanosoma cruzi (strain CL Brener)) (UniProt Q4DSP6).
T4 sequence (whole entry): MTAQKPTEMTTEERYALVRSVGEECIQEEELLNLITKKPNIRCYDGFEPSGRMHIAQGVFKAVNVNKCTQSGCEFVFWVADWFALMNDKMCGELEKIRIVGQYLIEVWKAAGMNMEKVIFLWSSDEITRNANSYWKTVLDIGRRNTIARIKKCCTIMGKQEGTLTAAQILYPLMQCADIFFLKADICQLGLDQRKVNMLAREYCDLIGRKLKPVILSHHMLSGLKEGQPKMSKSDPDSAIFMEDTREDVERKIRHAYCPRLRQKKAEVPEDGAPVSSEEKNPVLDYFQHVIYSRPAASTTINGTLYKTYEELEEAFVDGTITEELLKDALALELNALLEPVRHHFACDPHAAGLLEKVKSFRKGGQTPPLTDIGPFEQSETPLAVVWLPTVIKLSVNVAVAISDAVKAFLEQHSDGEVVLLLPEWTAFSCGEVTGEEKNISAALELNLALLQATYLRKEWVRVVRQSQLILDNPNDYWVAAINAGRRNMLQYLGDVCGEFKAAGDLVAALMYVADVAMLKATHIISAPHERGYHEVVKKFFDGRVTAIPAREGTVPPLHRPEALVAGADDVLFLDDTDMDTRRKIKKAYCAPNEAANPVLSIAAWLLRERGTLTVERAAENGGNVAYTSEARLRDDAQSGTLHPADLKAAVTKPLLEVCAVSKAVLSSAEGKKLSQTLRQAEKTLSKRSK
In words: Trypanosoma cruzi tyrosyl tRNA synthetase (TcYRS) _High Tyrosine SOP. Further: in the data most compounds retested in dose-response had high values. It is filed as functional. The following applies: 30 µM.

The target in assay [8] is T4, Tyrosyl-tRNA synthetase, putative (Trypanosoma cruzi (strain CL Brener)). In words: Trypanosoma cruzi tyrosyl tRNA synthetase (TcYRS) SOP. It is filed as functional. Particulars: 30 µM.
The target of assay [9] is Chromo domain-containing protein 1 (Saccharomyces cerevisiae (strain ATCC 204508 / S288c) (Baker's yeast)) (UniProt P32657). Briefly: ScCHD-1 Enzyme Inhibition Assay. Further: in the data most compounds retested in dose-response had high values. It is filed as functional. Particulars: 30 µM.

Structures are written as SMILES. For some of these results: Measured potencies and affinities stand elsewhere.

Chromo domain-containing protein 1 (Saccharomyces cerevisiae (strain ATCC 204508 / S288c) (Baker's yeast)), sequence (P32657 whole entry, the tested form may be a part): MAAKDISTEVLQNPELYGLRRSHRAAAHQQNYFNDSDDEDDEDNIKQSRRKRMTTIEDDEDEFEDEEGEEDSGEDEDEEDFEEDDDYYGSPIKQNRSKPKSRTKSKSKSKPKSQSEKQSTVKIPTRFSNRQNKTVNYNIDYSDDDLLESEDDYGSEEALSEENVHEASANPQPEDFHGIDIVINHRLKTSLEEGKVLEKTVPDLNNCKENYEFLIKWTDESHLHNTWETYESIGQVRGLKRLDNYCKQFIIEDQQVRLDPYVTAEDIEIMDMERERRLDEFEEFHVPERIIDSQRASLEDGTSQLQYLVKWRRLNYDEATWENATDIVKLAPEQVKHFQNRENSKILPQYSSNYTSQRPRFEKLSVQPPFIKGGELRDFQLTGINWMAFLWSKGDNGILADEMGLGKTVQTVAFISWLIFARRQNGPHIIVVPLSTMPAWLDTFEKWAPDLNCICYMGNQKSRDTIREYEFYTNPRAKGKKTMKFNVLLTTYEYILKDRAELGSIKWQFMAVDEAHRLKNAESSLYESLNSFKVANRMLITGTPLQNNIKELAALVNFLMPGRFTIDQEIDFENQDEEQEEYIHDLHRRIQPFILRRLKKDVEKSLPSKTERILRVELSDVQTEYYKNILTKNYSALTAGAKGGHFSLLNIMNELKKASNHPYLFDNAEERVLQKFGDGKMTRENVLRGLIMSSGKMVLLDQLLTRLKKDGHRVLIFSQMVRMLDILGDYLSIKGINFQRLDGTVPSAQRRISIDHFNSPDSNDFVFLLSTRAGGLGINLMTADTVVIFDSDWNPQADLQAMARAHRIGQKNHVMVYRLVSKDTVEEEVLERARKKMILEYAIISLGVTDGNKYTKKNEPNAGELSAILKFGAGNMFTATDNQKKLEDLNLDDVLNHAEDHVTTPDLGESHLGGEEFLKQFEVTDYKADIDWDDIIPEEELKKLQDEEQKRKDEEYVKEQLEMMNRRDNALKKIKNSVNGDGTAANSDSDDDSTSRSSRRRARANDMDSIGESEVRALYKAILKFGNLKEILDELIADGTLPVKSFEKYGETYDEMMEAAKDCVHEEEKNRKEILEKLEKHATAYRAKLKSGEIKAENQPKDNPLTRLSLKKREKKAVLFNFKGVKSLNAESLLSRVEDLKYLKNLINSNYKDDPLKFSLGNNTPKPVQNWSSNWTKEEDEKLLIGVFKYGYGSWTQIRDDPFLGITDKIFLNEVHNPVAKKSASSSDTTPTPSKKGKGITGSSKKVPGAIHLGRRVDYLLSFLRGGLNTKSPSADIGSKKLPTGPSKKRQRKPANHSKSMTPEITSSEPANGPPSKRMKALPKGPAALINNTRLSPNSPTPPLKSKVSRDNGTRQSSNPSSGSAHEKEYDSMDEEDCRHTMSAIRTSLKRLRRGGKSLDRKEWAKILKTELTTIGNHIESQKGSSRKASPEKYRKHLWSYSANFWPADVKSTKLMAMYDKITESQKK
Sialic acid-binding Ig-like lectin 9 (Homo sapiens), sequence (Q9Y336 whole entry): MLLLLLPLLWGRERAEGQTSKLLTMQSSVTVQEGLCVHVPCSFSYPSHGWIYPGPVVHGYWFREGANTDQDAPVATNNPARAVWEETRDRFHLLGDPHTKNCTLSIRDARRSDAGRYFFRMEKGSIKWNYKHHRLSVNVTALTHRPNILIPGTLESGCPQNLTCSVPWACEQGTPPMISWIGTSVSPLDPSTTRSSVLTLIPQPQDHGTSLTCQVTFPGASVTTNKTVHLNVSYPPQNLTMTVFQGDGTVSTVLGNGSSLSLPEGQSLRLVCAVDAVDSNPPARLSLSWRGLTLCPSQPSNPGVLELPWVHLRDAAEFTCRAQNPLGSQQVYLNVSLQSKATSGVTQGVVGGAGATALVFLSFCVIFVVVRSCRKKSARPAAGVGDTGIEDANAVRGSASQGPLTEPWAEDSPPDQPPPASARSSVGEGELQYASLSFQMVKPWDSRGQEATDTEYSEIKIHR
Protein translocase subunit SecA (Escherichia coli (strain K12)), sequence (P10408 whole entry): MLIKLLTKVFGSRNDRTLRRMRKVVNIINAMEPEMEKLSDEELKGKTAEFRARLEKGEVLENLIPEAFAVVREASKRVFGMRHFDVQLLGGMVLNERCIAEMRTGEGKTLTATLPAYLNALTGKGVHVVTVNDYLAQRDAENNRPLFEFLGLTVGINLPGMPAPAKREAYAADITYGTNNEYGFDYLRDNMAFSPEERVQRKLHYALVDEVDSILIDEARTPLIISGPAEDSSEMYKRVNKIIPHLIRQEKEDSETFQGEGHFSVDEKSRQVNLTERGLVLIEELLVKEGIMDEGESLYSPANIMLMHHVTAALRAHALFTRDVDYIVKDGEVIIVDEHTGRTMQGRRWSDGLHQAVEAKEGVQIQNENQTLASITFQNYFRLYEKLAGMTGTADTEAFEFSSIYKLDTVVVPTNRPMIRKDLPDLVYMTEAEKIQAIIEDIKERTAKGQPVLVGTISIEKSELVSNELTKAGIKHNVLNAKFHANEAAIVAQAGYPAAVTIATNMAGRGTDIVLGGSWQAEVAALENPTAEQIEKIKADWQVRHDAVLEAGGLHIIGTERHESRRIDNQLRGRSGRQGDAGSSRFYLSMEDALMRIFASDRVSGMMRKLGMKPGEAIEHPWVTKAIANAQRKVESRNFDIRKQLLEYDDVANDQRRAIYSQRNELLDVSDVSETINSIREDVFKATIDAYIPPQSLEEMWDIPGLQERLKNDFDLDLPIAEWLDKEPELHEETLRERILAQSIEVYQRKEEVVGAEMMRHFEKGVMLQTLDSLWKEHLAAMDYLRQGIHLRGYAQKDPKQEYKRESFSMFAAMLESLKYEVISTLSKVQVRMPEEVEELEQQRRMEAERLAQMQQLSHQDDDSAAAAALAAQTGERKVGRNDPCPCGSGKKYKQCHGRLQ

On to `O=C(O)c1cc(S(=O)(=O)Nc2ccc(Cl)cc2)cc2c1OCCO2`, for which the Percent Effect in assay [1] is -4.18%; in [2], -8.86%; in assay [3], 4.72%; in assay [4], 2.13%; with Trypanosoma cruzi, -2.97%; in [5] it was 4.09%. The Percent Effect in assay [6] is 8.75%; in the assay filed under Homo sapiens it was -2.12%; in assay [7], -18.8%; in [8] it was -15.2%; in assay [9], -21.4%.

As to `COc1ccc(CNC(=O)NC(C)Cn2cccn2)cc1O` (stereo unspecified), the Percent Effect is -1.61% in assay [1]; 5.2% in assay [2]; -4.12% in [3]; 3.12% in [4]; 2.64% with Trypanosoma cruzi; -1.47% in [5]. For the same molecule, the Percent Effect in assay [6] is 3.15%; in the assay listed under Homo sapiens, 25.9%; in assay [7], 3.81%; in [8] it was 11.8%; in assay [9] it was -15.6%.

As for `COCC1CN(C(=O)c2ccoc2C)Cc2nccn2C1` (stereo unspecified), the Percent Effect in assay [1] was -6.75%; in assay [2], 0%; in assay [3], 10.2%; in [4] it was -5.59%; in the assay with Trypanosoma cruzi, -6.3%; in [5] it was 0.233%. In addition, the Percent Effect is 2.03% in [6]; 12.3% in the assay filed under Homo sapiens; -3.19% in assay [7]; 1.28% in assay [8]; -4.85% in [9].

With `O=C(O)c1ccc(F)c(S(=O)(=O)Nc2c(F)cccc2-n2cccn2)c1`, the Percent Effect in assay [1] is -6.05%; in assay [2] it was 2.67%; in [3], -4.66%; in assay [4], 12.6%; in the assay with Trypanosoma cruzi, 2.04%; in assay [5], 3.12%. The Percent Effect in assay [6] was 8.02%; in the assay filed under Homo sapiens, 2.56%; in assay [7], 4.92%; in assay [8], 8.64%; in assay [9] it was -3.46%.

Consider `COc1ccc2c(c1)CN(Cc1nc3ccsc3c(=O)[nH]1)CC2`, for which the Percent Effect is -2.79% in assay [1]; -5.06% in [2]; -0.628% in assay [3]; 14.2% in assay [4]; -1.79% in the assay on Trypanosoma cruzi; 1.9% in assay [5]. The Percent Effect in assay [6] turned out to be 2.05%; in the assay filed under Homo sapiens it was 24.5%; in assay [7], 3.45%; in assay [8] it was 1.27%; in [9], 21.3%.

For the molecule `COc1ccccc1CN1CC[C@H]2C[C@@H](C(=O)N3CCCC3)O[C@H]2C1`, the Percent Effect in [1] is 2.23%; in [2] it was 13%; in assay [3], 4.84%; in assay [4], -5.31%; with Trypanosoma cruzi, -7.99%; in [5] it was 4.52%. Moreover, the Percent Effect is 8.88% in assay [6]; 6% in the assay filed under Homo sapiens; 6.35% in assay [7]; 14.1% in assay [8]; -7.87% in assay [9].

`CCc1nc(CC(=O)Nc2cnn(CC3CCCO3)c2)cs1` (stereo unspecified): the Percent Effect was -2.62% in assay [1]; 8.11% in assay [2]; -12.1% in [3]; -2.05% in assay [4]; -0.965% with Trypanosoma cruzi; -1.43% in assay [5]. For the same molecule, the Percent Effect is 7.59% in assay [6]; 0.276% in the assay listed under Homo sapiens; -4.76% in [7]; -2.44% in assay [8]; -1.6% in [9].

Consider `CC(C)c1nc(C2CCCN(C(=O)c3ccc4[nH]cnc4c3)C2)no1` (stereo unspecified), for which the Percent Effect in [1] is -9.93%; in [2], 18.2%; in [3], -3.37%; in [4], 3.45%; in the assay on Trypanosoma cruzi it was 5.97%; in [5], -5.26%. Besides, the Percent Effect was 12.5% in assay [6]; 10.7% in the assay listed under Homo sapiens; 5.71% in assay [7]; 2.35% in assay [8]; -15.3% in assay [9].

In the case of `CN(Cc1ccco1)C[C@H]1OC[C@@H]2CCN(Cc3cccnc3)C[C@@H]21`, the Percent Effect in [1] is -2.62%; in assay [2], 10.7%; in assay [3], 0.611%; in assay [4] it was -1.35%; in the assay with Trypanosoma cruzi it was 0.772%; in assay [5], -51.1%. The Percent Effect in assay [6] is 8.55%; in the assay filed under Homo sapiens, 1.18%; in assay [7], 0%; in assay [8] it was 10%; in assay [9], -2.25%.

Take `CCC1CN(CCNC(C)=O)CCN1CCOC` (stereo unspecified): the Percent Effect in [1] is -0.705%; in [2], 16.2%; in [3], -10.5%; in assay [4], -8.99%; in the assay on Trypanosoma cruzi it was -2.74%; in assay [5], -4.81%. Moreover, the Percent Effect in assay [6] was 18.2%; in the assay listed under Homo sapiens, 5.73%; in assay [7], 7.39%; in [8] it was 13.6%; in assay [9], -5.61%.

Consider `O=C(COc1ccccc1)N1CCC[C@]2(C[C@H](OCC3CC3)CO2)C1`, for which the Percent Effect was -0.456% in [1]; 7.79% in assay [2]; 0.996% in [3]; -3.06% in [4]; -3.45% in the assay on Trypanosoma cruzi; 14.8% in assay [5]. The Percent Effect was 22.1% in assay [6]; 3.98% in the assay filed under Homo sapiens; 8.47% in assay [7]; 16.7% in [8]; -7.91% in assay [9].
